# Assay results as given in PubChem BioAssay AID1671193 (National Center for Advancing Translational Sciences (NCATS), 2021).
# The whole screen tested about 150,000 compounds, of which about 180 (0.12%) were called active. Another 6% or so got no clear call; they are omitted. This excerpt belongs to a sample that is enriched for actives. Values without a mark were called inactive. Calls follow the shape of the dose curve; as a rule, active = well fitted cell-killing curve with a large enough effect; inconclusive = small, poorly fitted or top-dose-only effect, or effect the other way; inactive = flat fitted curve, though single readings scatter.
# Assay: GF-AFC viability counterscreen for inhibitors of alpha-synuclein gene (SNCA) expression; also: nearly all actives have a fitted effect of over 30% in size
# Conditions: HEK-293-SNCA-luc viability, GF-AFC fluorescence, 24 h; series mostly up to 57.1 µM; activity change, negative = cytotoxicity: at the top concentration
# Source text: Assay Submitter (PI): Daniel R. Scoles Ph.D.
# Department of Neurology, University of Utah, Salt Lake City, Utah
# Accumulation of alpha-synuclein is a main underlying pathological feature of Parkinson's disease (PD) and alpha-synucleinopathies, for which lowering expression of the alpha-synuclein gene (SNCA) is a potential therapeutic avenue. Using a cell-based luciferase reporter of SNCA expression we performed a quantitative high throughput screen (qHTS) of 155,885 compounds in dose response. The screening assay was generated using genome editing to insert the luciferase gene downstream and in frame of the SNCA gene in HEK-293 cells (1). A viability counterscreen using GF-AFC was used to eliminate cytotoxic and false positive compounds. After in silico analysis (clustering, removal of frequent hitter nuisance chemotypes), inhibitor compounds from the primary screen were selected for follow up and re-tested at 11-doses in the SNCA-luc cells (luciferase and GF-AFC confirmation), and in CMV-luc expressing cell line to flag general transcriptional repressors.
# Described herein are the results of the GF-AFC viability counterscreen for SNCA inhibitors; inactivity (no decrease in fluorescence signal, not cytotoxic) is the desired output for this assay.
# 1. Dansithong, W., Paul, S., Scoles, D. R., Pulst, S. M., and Huynh, D. P. (2015) Generation of SNCA Cell Models Using Zinc Finger Nuclease (ZFN) Technology for Efficient High-Throughput Drug Screening. PLoS ONE 10, e0136930.
# SEQUENCE No. (e.g., 1, 2, 3, etc.); […] (e.g., Cells, Incubation, Reagent, etc.); VALUE; DESCRIPTION
# 1; Cells; 4 uL; Dispense 1500 HEK-293-SNCA-luc cells/well into Greiner 1536-well white / solid bottom tissue culture treated plate. The plate was covered with metal lids with gas-exchange holes.
# 2; Incubate; 24 hours; Incubate at 37C, 5% CO2, 95% RH.
# 3; Compounds; 23 nL; Compounds and controls were transferred via a Kalypsys Pin Tool (Wako USA) equipped with a 1536-slotted pin array. The plate was covered with metal lids with gas-exchange holes.
# 4; Incubate; 24 hours; Incubate at 37C, 5% CO2, 95% RH.
# 5; Dispense; 1 uL; Dispense Gly-Phe-7-amino-4-trifluoromethylcoumarin (GF-AFC, prepared at 125 uM in PBS) was added. The plate was covered with metal lids with gas-exchange holes.
# 6; Incubate; 30 min; Incubate at 37C, 5% CO2.
# 7; Detector; Fluorescence; Measure fluorescence with ViewLux microplate reader (PerkinElmer) equipped with 405/10 excitation and 540/25 emission filters.
# 8; Dispense; 3 uL; Dispense ONE-Glo ([…]) lucifase detection reagent was added to each well. Plates were covered with metal lids with gas-exchange holes.
# 9; Incubate; 15 min; Incubate at room temperature.
# 10; Detector; Luminescence; Measure luminescence with ViewLux microplate reader (PerkinElmer) equipped with clear filters.
# NOTES (numbers refer to sequence above)
# 1; HEK-293-SNCA-luc were cultured and suspended in phenol-red free DMEM (4.5 g/L glucose, 25 mM HEPES, cat #21063 (Thermo)).
# 3; Compounds were added to the assay plate in an 11-point intra plate dose response, 1:3 titration in DMSO with a final concentration range of […]. Vehicle-only plates, with DMSO being pin-transferred to every well, were inserted at the beginning of screening runs to confirm expected assay performance. Activity was normalized to wells containing medium only (-100% activity, full inhibition) and SNCA-luc cells treated with DMSO vehicle control (0% activity), contained on the same plate as test samples.
# 10; Signals were analyzed, and dose-response curves were fit using the Hill equation. Compounds in curve classes -1.1, -1.2, -2.1, -2.2 in the SNCA-luc assay were considered active. Compounds were eliminated from further consideration if also active (curve class -1.1, -1.2, -1.3, -1.4, -2.1, -2.2, -2.3, -2.4) in the GF-AFC cytotoxicity assay.
row,Compound,"activity change, negative = cytotoxicity"
1,O=C(NCc1cccnc1)c1cn2cc(-c3cccc(C(F)(F)F)c3)sc2n1,-7.27%
2,COC(=O)[C@@H]1Cc2ncn(Cc3ccccc3)c2CN1C(=O)CC(C)(C)C,-4.83% [at 87.6 µM]
3,CCN1CCN(C(=O)c2cn3cc(-c4ccc(C(F)(F)F)cc4)sc3n2)CC1,4.72%
4,O=C1[C@@H]2C[C@@H](CN2Cc2ccc3ccccc3n2)Oc2ccccc2N1Cc1ccccc1,-2.59%
5,Cc1ccccc1N(C)C1CN(C(=O)OC(C)(C)C)C1,-2.58% [at 87.6 µM]
6,COc1ccc2cc(CN3CCNC(=O)C3C)c(-c3cccs3)nc2c1 (configuration not stated),-3.98%
7,CC(CCc1ccccc1)NC(=O)CN1C(=O)NC(c2ccccc2Cl)C2=C1COC2=O (configuration not stated),-0.822%
8,O=C(CCC1CCN(S(=O)(=O)c2ccccc2)CC1)NCCc1ccccc1,-3.02%
9,COCC(=O)N[C@H]1C[C@H]2C(=O)Nc3ccc(/C=C/c4ccc(OC)cc4)cc3C(=O)N2C1,-2.8%
10,Cc1cccc(C(=O)N2CCC(OC3CCN(Cc4ccccc4)CC3)CC2)c1,-20.7%
11,COc1ccc(CC(=O)N2CC[C@@H](CC(=O)O)[C@@H](CCN3CCNCC3)C2)cc1,6.71% [at 87.6 µM]
12,CC(C)Cc1ccc(CN2CCC3(CC2)Cc2ccccc2CNC3=O)cc1,-13.9%
13,COc1cccc(-c2cccc(CN3CCCC3C(=O)NCC(C)C)c2)c1 (configuration not stated),-9.2%
14,COc1ccccc1CN1Cc2cc(NC(=O)C3CCCC3)ccc2OC(C)C1=O (configuration not stated),-3.41%
15,O=C(CCC[C@H]1NC[C@@H]2C[C@H]1CN(Cc1ccccc1)C2)N1CCN(C2CCCCC2)CC1,-23.5%
16,COCCN1CCOC2(CCN(Cc3ccc(C(C)C)cc3)CC2)C1=O,-4.8% [at 87.6 µM]
17,Cc1cccc(OCC2CCCN(c3ncncn3)C2)c1 (configuration not stated),2.2%
18,O=C(NCc1cccc(Cl)c1)C1CCc2nnc(-c3cccc(C(F)(F)F)c3)n21 (configuration not stated),-23.1%
19,CCOc1ccc(C(=O)N2C[C@@H](CO)[C@H](c3ccncc3)C2)cc1,7.42%

row,Compound,"activity change, negative = cytotoxicity"
1,Cc1noc2c(Nc3ccc(Cl)cc3)cc(-c3cccnc3)nc12,-15.1% [at 87.6 µM]
2,COc1ccc(NC(=O)C2(C)CN(C)Cc3ccc(Nc4cccc(OC)c4)nc32)cc1 (configuration not stated),-18.7% [at 87.6 µM]
3,FC(F)(F)c1cccc(C2=NOC3(CCCN(Cc4ccccn4)C3)C2)c1 (configuration not stated),-9.31%
4,COCCN(C)Cc1ccc(CC2CCN(C(=O)C3(c4ccc(OC)cc4)CC3)CC2)cc1,-1.65%
5,CC(C)c1ccc(S(=O)(=O)N2CCc3nn(C)c(=O)n3CC2)cc1,4.59%
6,O=C(Nc1cc(-c2cccnc2)nn1-c1ccccc1)c1ccccc1F,-11.9%
7,CSc1oc(-c2cccs2)nc1S(=O)(=O)c1ccc(Br)cc1,1.94%
8,O=C(c1ccc2c(c1)OCO2)N1CCC2(CC1)NC(=O)N(c1ccccc1)N2,-4.33%
9,CC(=O)NC[C@H]1COCc2nc3cc(NC(C)=O)ccc3n21,-1.47% [at 87.6 µM]
10,COc1ccc(CN2CC(Oc3ccc(F)c(F)c3)C2)cc1,6.04%
11,COCCN1C(=O)c2cccn2CC1CNC(=O)CCc1nc(-c2ccccc2)no1 (configuration not stated),7.27%
12,COc1ccc(CNC[C@H]2O[C@H](Cc3cc(-c4ccc(OC)cc4)on3)CC[C@@H]2O)cc1,3.22%
13,O=C(NCc1ccccc1)[C@@H]1Cc2nc[nH]c2CN1Cc1cccc(OC(F)(F)F)c1,-8.21% [at 87.6 µM]
14,COc1ccccc1-c1cccc(CN2CCCC(C(=O)NCC3CC3)C2)c1 (configuration not stated),-20.7%
15,O=C(CCc1ccccc1)Nc1ccc([C@@H](O)[C@H]2COCC(=O)N2Cc2ccccc2F)cc1,1.47%
16,CCOC(=O)c1cccc(NC(=O)c2ccc3c(c2)N(C)C2CCCCN2C3=O)c1 (configuration not stated),4.91% [at 12.5 µM]
17,CC(NC(=O)c1ccc(OC(F)(F)F)cc1)C(=O)N1CCN(c2ccccn2)CC1 (configuration not stated),3.19%
18,Cc1ccc(NC(=O)Cn2ccn3nc4c(c3c2=O)CCCCC4)cc1,-18.2%
19,CC1=C[C@@H](CN2CCC(O)CC2)[C@H](C(C)C)C[C@H]1Cc1nnc(-c2ccccc2F)o1,-25.2% [at 87.6 µM]

row,Compound,"activity change, negative = cytotoxicity"
1,Cc1cc(NC(=O)c2ccc3c(c2)N(C)C2CCCCCN2C3=O)ccc1F (configuration not stated),-3.22% [at 12.5 µM]
2,COc1cccc(CNC(=O)c2cc(-c3ccccc3)nc3c2cnn3C)c1,5.25%
3,O=C(C1CCN(c2nc(-c3ccccc3)nc3c2CCC3)CC1)N1CCC[C@H]1CO,-13.8%
4,COc1cccc(-c2cc(C3CCN(C(=O)Nc4ccccc4C)CC3)[nH]n2)c1,5.76%
5,Cc1ccc(F)cc1S(=O)(=O)N1CCC(OC2CCN(Cc3ccccc3)CC2)CC1,0.655%
6,Cc1ccc(S(=O)(=O)N2CCCN(C)c3ccccc32)cc1Cl,-17.9%
7,Cn1ccnc1CNCC1(COc2ccc(C(F)(F)F)cn2)C[C@@H](O)[C@@H](O)C1 (some centres not stated),-2.65%
8,Cc1ccc(S(=O)(=O)N2CCCC(Cn3c(C4CC4)nc4cccnc43)C2)cc1C (configuration not stated),0.546%
9,NCc1ccccc1-c1cccc(C(F)(F)F)c1,-9.76% [at 87.6 µM]
10,COCCOc1ccc(-c2noc([C@@H]3CCCN3C3CCC3)n2)cn1,-1.78% [at 87.6 µM]
11,CC1(c2ccccc2)N(Cc2ccc(O)cc2)C(=O)OC12CCN(Cc1ccc(C#N)cc1)CC2 (configuration not stated),-18.3%
12,COc1cccc(-c2cc(-c3nc(-c4ccc5nc[nH]c5c4)no3)[nH]n2)c1,-0.573%
13,COCCC1(NS(C)(=O)=O)CCN(C(=O)c2ccc(OC)nc2OC)CC1,0.208%
14,COc1cccc(CNC(=O)c2cn3cc(-c4ccc(C)cc4)sc3n2)c1,5.4%
15,O=C1NC2(CCN(C(=O)c3ccccc3)C2)COc2ccccc21 (configuration not stated),9.42% [at 87.6 µM]
16,Cc1cc(N2CCC3(CC2)CC(c2ccccc2)C(=O)N3C)ncn1 (configuration not stated),6.83%
17,COCCOC1CN(C2CCN(S(=O)(=O)c3cccs3)CC2)C12CCCCC2 (configuration not stated),3.82%
18,O=C(Nc1ccccc1)N1CCC(C(=O)N2CCCC(c3nc4ccncc4[nH]3)C2)CC1 (configuration not stated),-0.207%
19,O=C(O)CCNC(=O)Cn1nc2c(cc1=O)CCCC2,3.69%
